# In ChEMBL document CHEMBL3988442, “University of Dundee, Small-Polar-MMV Screening Library” (2021):
# About 1,200 (3.2%) of roughly 38,000 compounds showed an effect of 50% or more. The median lay at about -58%. The sample holds strong results, similar compounds and a random draw of the others, so the mix is not that of the screen.
# Test system: Plasmodium falciparum
# Experiment: Calibr Malaria Delayed Death Assay SOP
# Assay type: functional, organism-based
# Parameters: scale not given: in the data most compounds retested in dose-response had high values
# Conditions: concentration 4.99e-06 (unit not given; other assays of the set use mol/L)
row,SMILES,Percent Effect
1,Cc1nc[nH]c1CN(C)CC1CCCN(CCc2ccc(Cl)cc2)C1 (configuration not stated),82.22%
2,Cc1cccc(-c2[nH]ncc2CNCC2CCN(CC(C)O)CC2)c1 (configuration not stated),-49.15%
3,O=C(c1scc2c1OCCO2)N1CCOC(Cc2ccc(F)cc2)C1 (configuration not stated),-16.04%
4,CN1CCN(C)C2(CCN(Cc3ccc(C4CCCCO4)o3)CC2)C1 (configuration not stated),-149.2%
5,CC1(C)CC(N(Cc2cccnc2)Cc2cccc(F)c2)CC(C)(C)N1.O=C(O)CC(O)(CC(=O)O)C(=O)O,75.47%
6,Cc1nc2c(c(NC3CCN(Cc4cccnc4)CC3)n1)CCNCC2,-53.07%
7,CC(C)Nc1nc2c(c(N(C)C)n1)CCN(Cc1nccn1C)CC2.O=C(O)C(F)(F)F,53.11%
8,Cc1cc(=O)n2nc(Oc3ccc(C#N)cc3Cl)sc2n1,19.91%
9,CN1CCN(C[C@H]2CC[C@@H](Cc3ccc4c(c3)OCO4)O2)CC1,-29.46%
10,CN1CCCN(c2nccc(-c3cncnc3C3CCCCC3)n2)CC1,59.73%
11,Cc1cccc(C(=O)N2CCCn3cnc(CN4CCCC4=O)c3C2)n1,-0.7301%
12,O=C(O)C(F)(F)F.O=C(O)C(F)(F)F.c1cnc(N2CC3(CCN(Cc4ccncc4)C3)C2)nc1,-113.7%
13,Cc1c(C(C)N)cnn1-c1ccccn1 (configuration not stated),-122.1%
14,Cc1ccsc1CNCCCOc1ccccn1,53.78%
15,O=C(Nc1cc(C(F)(F)F)c[nH]c1=O)C1CCCO1 (configuration not stated),-102.8%
16,CCCC(=O)N1CCC(N2CC[C@@](O)(CCOC)[C@H](C)C2)CC1,-32.76%
17,Cn1nnc2c1C(COCC1CC1)CN(C(=O)Cc1cccs1)C2 (configuration not stated),-35.42%
18,CN(C)C(=O)CO[C@H]1CN(Cc2ccoc2)[C@@H]2COC[C@H]12.O=C(O)C(F)(F)F,-8.838%
19,Cc1ccc(-n2cnnn2)cc1NCC(=O)Nc1cc(F)ccc1F,71.46%
20,Cc1ccc(-c2cc(C(F)(F)F)nc(N3CCOCC3)n2)s1,-16.11%
21,CC1=C(CCN2C[C@H](O)[C@@H](N3CCOCC3)C2)C(C)(C)CCC1,77.23%
22,CN1CCCN(C(=O)NCCNc2cnccn2)CC1,-4.347%
23,Cc1nnc(NCC2(c3ccccc3)CCC2)c(C#N)c1C,-38.66%

row,SMILES,Percent Effect
1,CCOCCNC(=O)c1cccnc1Sc1cc(OC)ccc1OC,-83.15%
2,CC(Cn1cccn1)NC(=O)N1CCN(Cc2cccnc2)CC1 (configuration not stated),-145.3%
3,CN(C)c1ccc(C(CNS(=O)(=O)c2cccs2)N2CCCC2)cc1 (configuration not stated),52.34%
4,CC(C)n1ccnc1C1CCCN(Cc2ccc(F)c(F)c2)C1 (configuration not stated),8.859%
5,Cn1ncnc1CNc1ccccc1C(=O)NC(C)(C)C,-77.77%
6,Cc1cc(-c2cnn(CCNC(=O)CCn3cccn3)c2C2CC2)on1,-69.32%
7,Cc1c(-c2cc(C(F)(F)F)nc(N3CCC(N)CC3)n2)cnn1C,19.65%
8,COc1cc(C2CC(=O)Nc3c2c(=O)[nH]n3C2CCCCC2)ccc1O (configuration not stated),-62.17%
9,CCOc1cccc(CNc2ccccc2Cl)c1O,-149%
10,O=C(O)C(F)(F)F.O=C([C@@H]1CCO[C@@H]2CCN(Cc3cccs3)C[C@H]21)N1CCCCO1,-36.32%
11,Cc1nc(C)n(CC2CCCN(Cc3noc(C)n3)C2)n1 (configuration not stated),-83.37%
12,CCCc1nc2c(c(C)c(C)n2Cc2ccncc2)c(N)c1CC,59.32%
13,Cc1ccc(C(=O)N2CC[C@]3(C[C@@H](OCc4ccccn4)CO3)C2)nc1.O=C(O)C(F)(F)F.O=C(O)C(F)(F)F,-9.931%
14,CCc1ccc(CN2CCC3(CC2)CN(c2cnn(C)c2)C(=O)CO3)o1.O=C(O)C(F)(F)F.O=C(O)C(F)(F)F,-59.96%
15,CCCN1CCC(N2CCOC(Cc3cccc(OC)c3)C2)CC1 (configuration not stated),-127.7%
16,CCn1ccnc1CN(C)C1CCCN(CCc2ccccc2)C1 (configuration not stated),76.22%
17,COc1ccccc1CC(C)N(C)CCS(C)(=O)=O (configuration not stated),-4.563%
18,O=C(CN1CCOc2ccc(Cl)cc21)NCCCn1ccnc1,-34.55%
19,CCOC(=O)Cn1ccc(NC(=O)Cc2ccccc2F)n1,-129.4%
20,Cc1nc(C)n(CC2CCCN2CC(=O)Nc2cccnc2)n1 (configuration not stated),-55.47%
21,O=C(C1CCCCC1)N1CCC2(CCCN2CC2CC2)CC1.O=C(O)C(F)(F)F,-22.84%
22,CC(C)(C)NC(=O)C1CCCCN1Cc1nccn1CC(F)(F)F (configuration not stated),-48.44%
23,O=C1CCSCC(C(=O)N2CCC(O)CC2)N1 (configuration not stated),-111.3%

row,SMILES,Percent Effect
1,COCC1CC2(CCN(C(=O)c3ccccc3C)CC2)CN1C(C)C.O=C(O)C(F)(F)F (configuration not stated),-58.35%
2,CN1CCN(C[C@@H]2CN(C(=O)NCC3CCCCC3)C[C@@H]2CO)CC1,-32.18%
3,CC(C#N)CSc1ccccc1NCC(=O)NC(C1CC1)C1CC1 (configuration not stated),54.59%
4,COCCN1C[C@@H]2[C@@H](OC)CCN(Cc3ccncc3)[C@@H]2C1.O=C(O)C(F)(F)F.O=C(O)C(F)(F)F.O=C(O)C(F)(F)F,24.39%
5,CN(Cc1cnn(C)c1)C(=O)C1CCCN1Cc1ccccn1 (configuration not stated),-66.14%
6,CCC[C@@H]1CN(C(=O)c2cc(-c3cccs3)n(C)n2)C[C@H]1N(C)C,-67.73%
7,Cn1cc(CNCCOc2ccc(F)c(F)c2)c(-c2cccnc2)n1,53.44%
8,COC[C@@H]1CCC[C@@]12CN(C(=O)N1CCCC1)CCO2,-140.1%
9,O=S1(=O)c2cccnc2OC(COc2ccccc2)CN1CC1CC1 (configuration not stated),-105.2%
10,O=C(NC1CCN(CC2CCCC2)C1)N1CCC(OCC2CC2)CC1 (configuration not stated),63.12%
11,CC/C=C(/C)C(=O)NCCc1csc(N2CCCC2)n1,23.92%
12,CCCOC1CCCN(c2ccnc(C(=O)NCc3ccco3)c2)C1 (configuration not stated),63.16%
13,CC(C)Oc1cccc(CC(=O)NC2CCN(CC(N)=O)CC2)c1,-80.49%
14,CN1CCC(CCNC(=O)N2CCN(Cc3ccon3)CC2)CC1,-51.38%
15,COC[C@@H]1CCC[C@]12CN(S(=O)(=O)c1cn(C)cn1)CCO2,-139.4%
16,COCC1CC2(CCN(Cc3ccco3)CC2)CN1C(C)C.O=C(O)C(F)(F)F.O=C(O)C(F)(F)F (configuration not stated),63.6%
17,Cn1cc(CN2CCCN(CCCc3ccccc3)CC2)cn1,-23.65%
18,O=C1CCCN1Cc1nnc2n1CCCN(C(=O)c1ccco1)C2,-1.82%
19,CN(C)C(=O)CN1CCC2(COCc3cnc(N4CCOCC4)nc32)C1.O=C(O)C(F)(F)F (configuration not stated),13%
20,CC(=O)N1CCC(Oc2ccc(Cl)cc2C(=O)N2CCCO2)CC1,-31.72%
21,CC(C)c1nc(C2CCCN2Cc2ccon2)no1 (configuration not stated),-96.31%
